The results in this text go back to the supplement of paper PMC4894684.

Where a name gives a salt, the structure may show the parent alone. ± gives the standard deviation of the averaged measurements.

This assay relates to Toxoplasma gondii RH (in HFF). Nature of the assay: parasite growth relative to the screen mean (all compounds = 100%); higher = less inhibition of parasite growth. Conditions: 5 µM; 72 h; oxygen 21 %. Put shortly: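 Confluent human foreskin fibroblasts in 96-well plates received library compounds by pin transfer at 5 µM final, taken from 10 mM DMSO stocks. Within 2 h the cells were infected with RH β-Gal–GFP Toxoplasma at MOI 1:5 and cultured 72 h at 21% O2. A CPRG β-Gal assay read against in-plate standard curves gave parasite number, and growth is stated relative to the screen mean, where all compounds = 100%, averaged across two screens.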
The compound `Fc1ccc([C@@H]2CCNC[C@H]2COc2ccc3c(c2)OCO3)cc1` [Paroxetine maleate] showed a parasite growth of 39.5 ± 4%.
In the case of `CC[N+](CC)(CC)CC(=O)Nc1c(C)cccc1C` [QX 314 chloride] it was 133 ± 29%; in that of `Cc1ccc(=O)n(-c2ccccc2)c1` [Pirfenidone], 128 ± 11%.
The figure for `CCc1cc(C(C)=O)c(O)cc1OCCCCCC(C)(C)c1nn[nH]n1` is 111 ± 4.1%; for `Nc1nc2ccc(OC(F)(F)F)cc2s1` [Riluzole hydrochloride] it is 88.1 ± 11%; for `COc1ccc(C2CC(c3c(O)cc(C)oc3=O)=NCCS2)c(OC)c1` (stereo not drawn) it is 69.6 ± 9.3%.
`Clc1ccc(CCCOCCCN2CCCCC2)cc1` gave a parasite growth of 45.7 ± 21%.
The figure for `COC(=O)C1=C(C)NC(C)=C(C(=O)OC(C)C)C1c1cccc2nonc12` (stereo not drawn) [Isradipine] is 43.3 ± 5.6%; for `COc1ccc([C@@H]2Sc3ccccc3N(CCN(C)C)C(=O)[C@@H]2OC(C)=O)cc1` [Diltiazem hydrochloride] it is 94.4 ± 43%; for `O=C1NC(=O)c2cc(Nc3ccccc3)c(Nc3ccccc3)cc21` it is 176 ± 43%.
In the case of `COc1cc(OC)c(C(=O)CCCCN2CCC3(CC2)NC(=O)NC3=O)cc1NS(=O)(=O)c1ccc(C(F)(F)F)cc1`, the parasite growth was determined as 109 ± 11%.
In the case of `CC(C)NCC(O)COc1ccc(COCCOC(C)C)cc1` (racemic) [(±)-Bisoprolol hemifumarate] it was 77.7 ± 0.94%; in that of `CS(=O)(=O)c1ccc(Cn2c3c(c4cc(F)cc(F)c42)CCCC3CC(=O)O)cc1` (stereo not drawn), 120 ± 6.7%; in that of `CCCn1c(=O)c2[nH]c(C3CCCC3)nc2n(CCC)c1=O`, 103 ± 7%.
The figure for `COc1cc(OC)c(NC(=O)Nc2cc(C)on2)cc1Cl` is 135 ± 17%; for `COc1ccc(CC(=O)NC(/N=C(\NC#N)Nc2cccc3ncccc23)C(C)(C)C)cc1OC` (stereo not drawn) it is 123 ± 17%.
In the case of `O=C1C(=O)N(Cc2ccc(Cl)c(Cl)c2)c2ccccc21` [Apoptosis Activator 2] it was 120 ± 3.4%.
`Cc1c(C(=O)NC2CCCCC2)sc2nc3ccc(N)cc3n12` gave a parasite growth of 183 ± 33%.
The figure for `CC#C[C@]1(O)CC[C@H]2[C@@H]3CCC4=CC(=O)CCC4=C3[C@@H](c3ccc(N(C)C)cc3)C[C@@]21C` [Mifepristone] is 135 ± 14%.
In the case of `COc1ccc(OC)c2c(=S)c3ccccc3[nH]c12` it was 171 ± 20%; in that of `COc1cc(CNC(=O)CCCC/C=C/C(C)C)ccc1O` [(E)-Capsaicin], 135 ± 14%; in that of `COc1cccc(-c2cc(=O)c3ccccc3o2)c1N`, 93.9 ± 37%.
In the case of `NC(C(=O)O)c1ccc(C(=O)O)c(C(=O)O)c1` (racemic) it was 101 ± 31%.
Compound `CCN(c1ccccc1)c1cc(=NC)n(C)c(C)n1` registered a parasite growth of 59 ± 11%.
In the case of `CCN(CC)CCCCC1CCN(CC(=O)N2c3ccccc3C(=O)Nc3cccnc32)CC1` it was 141 ± 17%; in that of `CCCNC(=O)N1N=C(c2ccc(N)cc2)c2cc3c(cc2C1C)OCO3` (stereo not drawn), 99.9 ± 32%.
The figure for `CCc1c2c(nc3ccc(OC(=O)N4CCC(N5CCCCC5)CC4)cc13)-c1cc3c(c(=O)n1C2)COC(=O)[C@]3(O)CC` is 59.8 ± 11%; for `CN1CCC(=C2c3ccccc3C=Cc3ccccc32)CC1` [Cyproheptadine hydrochloride] it is 12.1 ± 16%; for `CNCC[C@@H](Oc1ccccc1C)c1ccccc1` [Tomoxetine hydrochloride] it is 85.9 ± 8.6%.
As for `c1cnc(N2CCN(Cc3ccc4c(c3)OCO4)CC2)nc1` [Piribedil], the parasite growth turned out to be 70.3 ± 8.6%.
The figure for `CN(C)c1nc(N)c(C(=O)Nc2cccnc2)nc1Cl` [ACDPP hydrochloride] is 88.7 ± 3%; for `C[C@]12CC[C@@H]3c4ccc(O)cc4C[C@@H](CCCCCCCCC[S+]([O-])CCCC(F)(F)C(F)(F)F)[C@H]3[C@@H]1CC[C@@H]2O` (stereo partly drawn) it is 43.7 ± 11%.
In the case of `CCCCN1CCCC1CNC(=O)c1cc(C#N)c2ccccc2c1OC` (stereo not drawn) [Nafadotride] it was 127 ± 15%; in that of `O=c1c(O)c(-c2ccc(O)c(O)c2)oc2cc(O)cc(O)c12` [Quercetin], 180 ± 32%.
In the case of `O=C(NCCO[N+](=O)[O-])c1cccnc1` [Nicorandil] it was 109 ± 12%; in that of `COc1ccccc1N1CCN(CC(O)COc2cccc3ccccc23)CC1` (stereo not drawn) [Naftopidil hydrochloride], 118.7 ± 0.3%; in that of `O=C(O)c1ccc(-c2c[nH]c3ncc(-c4ccccc4)cc23)cc1C1CCCC1`, 46.2 ± 9.6%.
On to `O=C(O)C1CCCN(CCC=C(c2ccccc2)c2ccccc2)C1` (stereo not drawn), for which the parasite growth turned out to be 122 ± 26%.
